Data on ten compounds can be found in PubChem BioAssay AID504799 (The Scripps Research Institute Molecular Screening Center, 2011).

The other results are listed elsewhere or left out. Values without a mark were called inactive. Active and inactive are the calls of the source.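 The calls were made as follows: active = mean activation over triplicate runs exceeds the adjusted cutoff derived for the parent primary screen (cut at about 19% in these data); inactive = the rest.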

This experiment in a line: fluorescence polarization artefacts, Cy5-IP20 alone – biochemical, triplicate, artefact control for PKA-R1A activator project, confirmation (AID 504799).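 Also: no PKA protein present so any polarization rise reflects compound interference; 0% = tracer peptide mix alone and 100% = mix with added PKA catalytic subunit; higher means stronger polarization artifact and likely false positive in parent screen.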 To be noted: Cy5-IP20 peptide alone, fluorescence polarization artifact counterscreen; at 11.4 µM; active compounds read high. In general terms: Polarisation of emitted light reports the rotation of a fluorescent probe.
Consider `COc1ccc(CNc2nnnn2C)cc1`, for which the activation was 3.5%.

For the compound `Cc1ccc2nc3c(cc(C(=O)NCCc4ccccc4)c(=N)n3CC3CCCO3)c(=O)n2c1` (stereo not given), the activation is 4%.

As to `N#Cc1ccccc1CN1C(=O)S/C(=C/c2cccn2-c2cccc(C(=O)O)c2)C1=O`, the activation is 19.3% (active).

For `COc1ccccc1N1CC(C(=O)Nc2nnc(SCC(=O)NC(C)C)s2)CC1=O` (stereo not given), the activation was -0.21%.

Consider `O=C(Nc1ccc2c(c1)[C@@H]1C[C@@H](CC(=O)N3CCCCC3)O[C@@H](CO)[C@@H]1O2)NC1CCCCC1`, for which the activation was 3.18%.

For `COc1ccc(NC(=O)c2ccc(C#CC(C)(C)O)cc2)cc1`, the activation is -2.01%.

In the case of `CCC(Oc1ccccc1C)C(=O)Nc1ccc(S(=O)(=O)Nc2cc(C)on2)cc1` (stereo not given), the activation is 2.96%.

`CCOc1cc(C(=O)Nc2c(C)ccc3nsnc23)cc(OCC)c1OCC`: the activation was 3.5%.

Consider `CCCC(=O)Nc1ncnc2c1ncn2[C@@H]1O[C@@H]2OP(=O)(O)OC[C@H]2[C@H]1OC(=O)CCC`, for which the activation is 0.15%.

With `CN(C(=O)CSc1nnc(Nc2ccccc2)s1)C1CCS(=O)(=O)C1` (stereo not given), the activation is 0.22%.
